The list is not random: actives were taken first. Their share in the collection is about 3.3%.
DRD3 agonist = D3 dopamine receptor (human) agonism | P35462 | D3R DiscoveRx beta-arrestin cells, luminescence, 90 min | max activation, % | hit rate 0.58% among 410,000 | AID 652048; in the data active means max activation above about 30%; further: 0% is about no effect
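Agonist mode: compounds and dopamine controls were applied to plated cells for 90 min at 37 degrees C after an overnight attachment at 1500 cells/well. Luminescent read-out followed 30 - 60 minutes at room temperature with DiscoveRx detection reagent.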
LDHA inh = LDHA (human) enzyme inhibition; P00338; purified LDHA, NADH/diaphorase-resazurin fluorescence; stronger effect = lower value; activity change, % (values are at about 110 or 230 µM); hit rate 0.15% among 480,000; in the data active means activity change below about -30%; inconclusive means mostly about -25% to -30%;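 further: plate controls were DMSO wells for no effect and wells without enzyme for full effect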
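Human LDH5 at 2 nM final in Tris HCl pH 7.4 with 0.06 mM NADH and 0.2 mM pyruvate, reacted 5 minutes at room temperature. Remaining NADH coupled via diaphorase/resazurin; resorufin fluorescence read at 0 and 20 minutes, normalized to enzyme-free and DMSO wells.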
D3 antag = blocks the human D3 dopamine receptor. P35462. D3R cells, DiscoveRx beta-arrestin luminescence, antagonist mode; stronger effect = lower value. max response, negative = inhibition, %. hit rate 2.5% among 360,000. AID 652054; in the data active means max response below about -50%; inconclusive means no clear call, values can overlap the other calls; further: on the % scale 0 is the no-effect control and ±100 the full control effect
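Cells plated overnight at 1500 cells/well, then exposed to library compounds with dopamine controls for 90 minutes at 37 degrees C. DiscoveRx reagent added for 30–60 minutes at room temperature; luminescence read, quantitative HTS format.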
PI5P4Ka inh = inhibitors of human PI5P4K alpha; P48426; PI5P4Kalpha enzyme, ADP-Glo luminescence, 60 min; stronger effect = lower value; max response, %; hit rate 1.2% among 330,000; active means max response of -50% or lower; inconclusive means between -30% and -50%; inactive means -30% or higher; further: value at the top dose of about 77 µM; on the % scale 0 is the no-effect control and ±100 the full control effect
Target sequence (P48426 whole entry, looked up): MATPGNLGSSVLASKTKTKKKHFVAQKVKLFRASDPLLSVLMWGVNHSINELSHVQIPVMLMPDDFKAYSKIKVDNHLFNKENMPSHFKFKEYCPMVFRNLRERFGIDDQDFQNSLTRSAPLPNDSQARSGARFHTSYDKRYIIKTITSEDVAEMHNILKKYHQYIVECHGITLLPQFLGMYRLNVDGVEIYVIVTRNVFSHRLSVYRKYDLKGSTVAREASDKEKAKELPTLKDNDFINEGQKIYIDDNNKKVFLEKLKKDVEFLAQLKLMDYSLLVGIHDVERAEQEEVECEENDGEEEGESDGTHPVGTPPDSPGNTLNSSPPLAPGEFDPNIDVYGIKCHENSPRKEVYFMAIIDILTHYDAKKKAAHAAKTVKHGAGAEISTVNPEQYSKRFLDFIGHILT
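PI5P4Kalpha ADP-Glo assay; 5 microM ATP final; 60 min RT reaction; HEPES pH 7.4/EGTA/CHAPS, 5% DMSO; controls lacking substrate or enzyme; luminescent end-point.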
PI4K2A block = inhibitors of human PI4K2A. Q9BTU6. purified PI4K2A, ADP-Glo luminescence, 1 h; stronger effect = lower value. AID 1346378. hit rate 0.13% among 420,000. activity change, negative = inhibition, % at 76.9 µM; in the data active means activity change below about -50%; inconclusive means mostly about -30% to -49%;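 further: -100% = wells without enzyme as full effect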
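Compounds are screened against recombinant PI4K2A using PI as substrate and ATP, the latter dispensed at 300 microM. Reactions run one hour at ambient temperature before ADP-Glo detection; full inhibition defined by wells lacking enzyme.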
Active calls of the source: *; ! = repeats disagree.

CN(CC(=O)Nc1cccc(C(F)(F)F)c1)Cc1ccccc1 was read as DRD3 agonist -39, LDHA inh -2, D3 antag -54*, PI5P4Ka inh 9 and PI4K2A block -8.
For COc1ccc(-c2nnc(-c3ccccc3)o2)cc1OC the results were DRD3 agonist -1, LDHA inh -3, D3 antag -8, PI5P4Ka inh -1 and PI4K2A block -1.
Screening CC(C)(C)OC(=O)[C@H](Cc1ccccc1)NC(=O)c1[nH]cnc1C(=O)Nc1cccc(Cl)c1 returned DRD3 agonist 0, LDHA inh -2, D3 antag -54*, PI5P4Ka inh 31 and PI4K2A block -2.
`Cc1cc(NC(=O)C(C)(C)C)cc(-c2nc3ccccc3o2)c1O` gave LDHA inh -10.
For Nc1c(Br)cc(/C=C2\C=Cc3ccccc32)cc1Br the results were LDHA inh 1.
OC(CSc1ccccc1)CN1CCN(c2ccccc2)CC1 (stereo not given) was read as DRD3 agonist -2, LDHA inh -1, D3 antag inconclusive, PI5P4Ka inh 1 and PI4K2A block -3.
O=S1(=O)N=C(N2CCN(Cc3ccc4c(c3)OCO4)CC2)c2ccccc21 was read as DRD3 agonist -18, LDHA inh -6, D3 antag -81* and PI4K2A block 2.
`CCn1nc(C(=O)NCC(c2cccs2)N2CCCC2)c2ccccc2c1=O` (stereo not given) gave LDHA inh 6.
For CCCc1nc(SCC(=O)c2ccc(OC)cc2)c2ccccc2n1 the results were DRD3 agonist 33*, LDHA inh -3, D3 antag 36, PI5P4Ka inh 19 and PI4K2A block -8.
CCOC(=O)N1CCC(NCCNC(=O)c2ccc(F)c(F)c2)CC1 was read as DRD3 agonist -70, LDHA inh -5, D3 antag -99*, PI5P4Ka inh 2 and PI4K2A block 1.
COc1ccc2cc(C(=O)N/N=C/c3sc4ccccc4c3O)ccc2c1 was read as DRD3 agonist 2, LDHA inh 0, D3 antag inconclusive, PI5P4Ka inh -20 and PI4K2A block -4.
For CCNC(=O)c1cccc(NC(=O)c2cc(=O)c3ccccc3o2)c1 the results were LDHA inh -5.
`O=C(Cn1c(-c2ccccc2)cc2ccccc21)N1CCCC1` gave LDHA inh 16.
Screening Cc1cc(SCC(=O)c2cccc([N+](=O)[O-])c2)nc(=O)[nH]1 returned DRD3 agonist 1, LDHA inh 3, D3 antag -3, PI5P4Ka inh -58* and PI4K2A block -6.
Screening CCc1ccc(OCC(=O)Nc2nonc2C)cc1 returned LDHA inh -3.
Screening CCCCn1nnnc1C(CC)N1CCN(C/C=C/c2ccccc2)CC1 (stereo not given) returned DRD3 agonist -16, LDHA inh -5, D3 antag -68*, PI5P4Ka inh 6 and PI4K2A block -2.
`Cn1c(SCC(=O)Nc2ccccc2C(=O)NC2CCCC2)nnc1-c1cccnc1` gave LDHA inh -15.
O=C(NC1CCN(CCc2c[nH]c3ccccc23)CC1)c1ccccc1 was read as DRD3 agonist -20, LDHA inh 0, D3 antag -103*, PI5P4Ka inh -5 and PI4K2A block -3.
`CCC(CC)c1nnc(NC(=O)Oc2ccccc2)s1` gave DRD3 agonist -3, LDHA inh -2, D3 antag -69* and PI4K2A block 8.
For COC(=O)c1ccc(C(=O)NCC(C)C)cc1 the results were LDHA inh -5.
For Nc1c(CO)nnn1-c1ccccc1 the results were DRD3 agonist -19, LDHA inh -2, D3 antag -54*, PI5P4Ka inh -5 and PI4K2A block 3.
Screening COC(=O)[C@]12C[C@H](CC(=O)N3CCC(c4ccccc4)CC3)C(=O)N(CCc3ccc(OC)c(OC)c3)C1=C[C@H](COCc1ccccc1)O[C@@H]2C returned PI4K2A block 4.
O=C(CSc1nnnn1Cc1ccccc1)c1ccc(F)cc1 was read as DRD3 agonist 5, LDHA inh -3, D3 antag 5, PI5P4Ka inh -4 and PI4K2A block 8.
Screening OC(CSc1ccccc1Cl)CN1CCN(c2ccccc2F)CC1 (stereo not given) returned DRD3 agonist 1, LDHA inh 0, D3 antag -67* and PI4K2A block 1.
COc1ccc(-c2nnn(CC(=O)N(Cc3ccc(F)cc3)C(C(=O)NC3CCCC3)c3ccc(F)cc3)n2)cc1 (stereo not given) was read as DRD3 agonist -11, LDHA inh -4, D3 antag -60* and PI4K2A block -4.
Screening C(=N\Nc1nc(Nc2ccccc2)nc(N2CCOCC2)n1)/c1c[nH]c2ccccc12 returned DRD3 agonist 5, LDHA inh -13, D3 antag -62* and PI4K2A block 4.
Screening O=c1cc(CO)oc(CN2CCN(c3cccc(C(F)(F)F)c3)CC2)c1O returned DRD3 agonist 1, LDHA inh 3, D3 antag -64*, PI5P4Ka inh -4 and PI4K2A block 7.
`COc1cccc(NC(=O)CN(C)C(=O)c2cc3c(s2)CCC(C)C3)c1` (stereo not given) gave DRD3 agonist 6, LDHA inh 1, D3 antag 7, PI5P4Ka inh 5 and PI4K2A block 0.
COc1ccc2c(C)c(CCC(=O)NCCCO)c(=O)oc2c1C was read as LDHA inh -5.
For N#C/C(=C\c1cc(Br)c(Br)o1)c1nc2ccccc2[nH]1 the results were LDHA inh -8.
O=C(CCN1C(=O)/C(=C\c2cccs2)SC1=S)Nc1nccs1 was read as DRD3 agonist 13, LDHA inh -6, D3 antag -52*, PI5P4Ka inh -10 and PI4K2A block 0.
`O=C(NC1CCCCCCC1)c1ccc(S(=O)(=O)N2CCCC2)cc1` gave DRD3 agonist 3, LDHA inh -1, D3 antag -53*, PI5P4Ka inh -3 and PI4K2A block 1.
`CCCOc1ccc(C2C3=C(Nc4nc(N)[nH]c(=O)c42)c2ccccc2C3=O)cc1` (stereo not given) gave DRD3 agonist -9, LDHA inh -1, D3 antag -55*, PI5P4Ka inh inconclusive and PI4K2A block -1.
COc1ccc(CCC(C)NCc2cccc(Br)c2)cc1 (stereo not given) was read as DRD3 agonist -8, LDHA inh 1, D3 antag -68*, PI5P4Ka inh 8 and PI4K2A block -6.
For CNc1oc(-c2ccccc2)nc1S(=O)(=O)c1ccccc1 the results were LDHA inh 3.
`Cn1cccc1/C=N\NC(=O)C1COc2ccc(C(C)(C)C)cc2O1` (stereo not given) gave DRD3 agonist 12, LDHA inh 0, D3 antag 13, PI5P4Ka inh 14 and PI4K2A block -1.
